Compound activity (PubChem)
VDR inh: blocks the human vitamin D receptor. P11473. VDR-SRC2-3 peptide fluorescence polarization, 2 h. Potency, µM, hits mostly inhibitors. 400,000 compounds, 0.93% hits. AID 504847
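Fluorescence polarization assay measuring small-molecule disruption of VDR binding to the coregulator peptide SRC2-3. Compounds were pin-transferred (23 nl) into the reagent mix and incubated 2 h at room temperature before reading.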
TDP1 block: TDP1 (human) enzyme inhibition | Q9NUW8 | recombinant TDP1, AlphaScreen DNA substrate cleavage | Potency, µM (titrated, usually from 130 µM), usual class: inhibitors | 350,000 compounds, 0.28% hits; note: nearly all actives have a fitted effect of over 40% in size
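Recombinant human Tdp1 (E. coli-expressed, 1 nM final) preincubated with compounds 15 min at room temperature, then 5'-biotin/3'-phosphotyrosine-FITC DNA substrate (15 nM final) added for 5 min. AlphaScreen beads (10 ug/ml final) added 10 min; cleavage lowers signal.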
TDP1 cell CPT: DT40-hTDP1 cell growth loss with CPT; chicken DT40 Tdp1-/-;hTDP1 cells + 20 nM CPT, ATP luminescence, 48 h; Potency, µM (top dose mostly 46.2 µM), most hits filed as inhibitors; 420,000 compounds, 12% hits; note: nearly all actives have a fitted effect of over 55% in size
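Chicken DT40 Tdp1-/- cells complemented with human TDP1, 400 cells/well, exposed to compounds plus 20 nM camptothecin for at least 48 h at 37 C; viability read as ATP content by CellTiter-Glo luminescence.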
GCN5L2 inh: GCN5L2 (KAT2A) acetyltransferase inhibition; GCN5L2 HAT assay, ThioGlo1 CoA-SH fluorescence; Potency, µM (top dose mostly 58.9 µM), usual class: inhibitors; 390,000 compounds, 0.21% hits; AID 504327
Target sequence (Q92830 whole entry, looked up): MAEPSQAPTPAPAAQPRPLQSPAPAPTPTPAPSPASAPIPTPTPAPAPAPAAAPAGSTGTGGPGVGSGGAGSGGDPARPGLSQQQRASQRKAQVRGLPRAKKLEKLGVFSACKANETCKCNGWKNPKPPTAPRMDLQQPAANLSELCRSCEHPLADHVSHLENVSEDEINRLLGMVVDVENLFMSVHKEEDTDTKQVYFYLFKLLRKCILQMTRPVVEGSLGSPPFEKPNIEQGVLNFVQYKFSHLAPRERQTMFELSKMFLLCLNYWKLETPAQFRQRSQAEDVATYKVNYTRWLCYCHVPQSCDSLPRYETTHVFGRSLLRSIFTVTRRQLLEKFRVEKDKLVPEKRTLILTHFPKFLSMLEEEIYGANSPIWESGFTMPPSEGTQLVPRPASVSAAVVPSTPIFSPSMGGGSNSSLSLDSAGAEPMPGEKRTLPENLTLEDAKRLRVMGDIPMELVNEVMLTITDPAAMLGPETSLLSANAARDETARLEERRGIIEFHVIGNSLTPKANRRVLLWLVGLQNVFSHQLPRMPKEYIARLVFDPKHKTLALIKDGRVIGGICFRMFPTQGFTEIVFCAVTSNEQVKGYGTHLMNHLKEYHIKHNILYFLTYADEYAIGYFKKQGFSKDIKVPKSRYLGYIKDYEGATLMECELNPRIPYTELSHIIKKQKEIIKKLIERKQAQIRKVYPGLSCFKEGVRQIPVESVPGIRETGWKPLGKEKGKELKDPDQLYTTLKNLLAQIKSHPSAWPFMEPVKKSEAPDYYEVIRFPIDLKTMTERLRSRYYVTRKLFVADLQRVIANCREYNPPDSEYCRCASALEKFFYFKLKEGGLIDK
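GCN5L2 (20nM final) in 50mM HEPES, 0.1mM EDTA pH 7.5, 0.01% Tween-20 was preincubated 15 min at room temperature with compound, then given ThioGlo1 (50uM), H3(1-25) peptide (75uM) and acetyl-CoA (70uM); CoA-thiol fluorescence (Ex340/Em540) was read at 0 and 20 min.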
PLK1 PBD inh: blocks phosphopeptide binding to human PLK1 polo-box domain. Plk1 PBD binding of FITC phosphopeptide, fluorescence polarization. Potency, µM, most hits filed as inhibitors. 360,000 compounds, 2.8% hits; note: series mostly up to about 57 µM; nearly all actives have a fitted effect of over 65% in size
TDP1 cell noCPT: qHTS for Inhibitors of human tyrosyl-DNA phosphodiesterase 1 (TDP1): qHTS in cells in absence of CPT. DT40 Tdp1-/- hTDP1 cells, no CPT, ATP luminescence, 48 h. Potency, µM (doses to about 46.2 µM), most hits filed as inhibitors. 420,000 compounds, 15% hits; note: nearly all actives have a fitted effect of over 55% in size
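Growth of hTDP1-complemented DT40 Tdp1-knockout cells is measured by ATP luminescence after at least 48 hr compound exposure at 37 °C, with DMSO substituting for the 20 nM CPT used in the parallel screen.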
Numbers stand for hits; 0 = inactive; ? = inconclusive; - = no result given; ! = a repeat was not active; [ ] = another dose, or the depositor's remark. Compounds with a hit are over-represented: about 18% of the library has one in this group of screens. Calls come from the whole dose curve; as a rule, active = well fitted curve in the direction sought with a large enough effect; inconclusive = small, poorly fitted or top-dose-only effect, or another doubt; inactive = no such curve, though single readings can be large; an effect the other way counts as inactive or inconclusive.

SMILES | VDR inh | TDP1 block | TDP1 cell CPT | GCN5L2 inh | PLK1 PBD inh | TDP1 cell noCPT
CCc1ccc(/C=N/NC(=O)c2cc(C3CC3)nc3ccccc23)s1 | 0 | 0 | 4.6µM | 0 | 0 | 2.3µM
Cc1cccc(NC(=O)c2cccc(N3C(=O)C4C5C=CC(C6CC56)C4C3=O)c2)c1 (stereo unspecified) | 0 | 0 | ? | 0 | 0 | 14.6µM
C=CCOC(=O)/C=C/C(=O)NC(N)=O | ? | - | 10µM | 0 | ? | 16µM
CC(C)(CC(=O)O)CC(=O)Nc1cc(C(F)(F)F)cc(C(F)(F)F)c1 | 0 | 0 | 0 | 0 | 0 | 0
CN(C)N=C1c2cc(S(=O)(=O)N3CCOCC3)ccc2-c2ccc(S(=O)(=O)N3CCOCC3)cc21 | 0 | 0 | ? | 0 | 0 | 21µM
CN(C(=O)c1nc(-c2ccccc2)n(-c2ccccc2)n1)C1CCS(=O)(=O)C1 (stereo unspecified) | 0 | 0 | 0 | 0 | 0 | 0
COc1cc(OCc2ccccc2)c(OC)c(OCc2ccccc2)c1 | 0 | - | 21µM | - | 0 | ?
COc1ccc(C2CC(=O)c3c([nH]c(C(=O)OC4CCCCCC4)c3C)C2)cc1 (stereo unspecified) | 0 | 0 | ? | 0 | - | ?
C=CCn1c2ccccc2c2nnc(SCN3C(=O)c4ccccc4C3=O)nc21 | 0 | 0 | 0 | 0 | 0 | 0
O=C(C[C@H]1C/C=C/CC[C@@H](Cc2ccc(F)cc2)C(=O)OC[C@H](c2ccccc2)NC1=O)NCCO | 0 | 0 | 0 | 0 | 0 | 0
COc1ccc(CC(=O)NNC(=S)NCC2CC2)cc1OC | 0 | 0 | 0 | 0 | 0 | ?
CCOc1ccc(C2=C(C(=O)CC)Sc3nncn3N2C(=O)CC)cc1 | 0 | 0 | 16µM | 0 | - | ?
O=C(C=Cc1ccccn1)c1ccccc1 | 20µM | - | 3.3µM | - | ? | 2.9µM
COc1ccc2cc(CN(C(=O)Nc3ccccc3)C3CCCC3)c(=O)[nH]c2c1 | 0 | 0 | ? | 0 | 0 | 0
CC(C)(C)OC(=O)N1CCC(c2cc(=O)n3[nH]c(-c4ccc(Cl)cc4)cc3n2)CC1 | 0 | 0 | 20.6µM | 0 | 0 | 23.1µM
CC(=O)c1cccc(NC(=O)C2Cc3c(-c4ccc5c(c4)OCO5)ccnc3O2)c1 (stereo unspecified) | - | - | 13µM | - | 0 | 12µM
CSCCC(NC(=O)c1ccco1)C(=O)NCC1CCCO1 (stereo unspecified) | 0 | 0 | 0 | 0 | 0 | 3.26µM
COc1cc(S(=O)(=O)NCCOC23CC4CC(CC(C4)C2)C3)c(OC)cc1Cl | 0 | 0 | 14.6µM | 0 | 0 | 10.3µM
O=C(OCC#CCSc1nnc(-c2ccc(Cl)cc2)o1)c1ccc(F)cc1 | - | 0 | - | - | - | -
Cc1ccccc1-c1cc(Nc2ccccc2)ncn1 | ? | - | 0 | 0 | - | 0
CC(C)CNC(=O)CN(c1cccc(Cl)c1)S(C)(=O)=O | 0 | 0 | 0 | 0 | 0 | 0
Cc1c(Cl)cccc1N1C(=O)CC(Sc2ccccc2N)C1=O (stereo unspecified) | - | - | ? | - | 0 | ?
Cc1noc(C)c1C(=O)OCC(=O)Nc1ccccc1C(=O)NC(C)c1ccccc1 (stereo unspecified) | 0 | 0 | 29.1µM | 0 | 0 | 20.6µM
CCOc1cc(C2Nc3ccccc3-c3nnc(SCc4ccccc4)nc3O2)ccc1OC (stereo unspecified) | 0 | - | ? | 0 | - | ?
Cc1cccc(CNC(=O)CCCN2C(=O)c3cccnc3Oc3ccccc32)c1 | 0 | 0 | ? | 0 | - | ?
SMILES | VDR inh | TDP1 block | TDP1 cell CPT | GCN5L2 inh | PLK1 PBD inh | TDP1 cell noCPT
O=C(NCCc1ccc(F)cc1)C(=O)NCC(c1cccs1)S(=O)(=O)c1ccc(F)cc1 (stereo unspecified) | 0 | 0 | ? | 0 | - | ?
Cc1ccccc1OCC(=O)OCc1cc(=O)n2nc(-c3cccs3)sc2n1 | 0 | 0 | ? | 0 | - | ?
CCn1c(N)[n+](CC(=O)Nc2ccc(SC(F)F)cc2)c2ccccc21 | 0 | 0 | ? | 0 | ? | 13µM
Cc1cc(=O)oc2cc(OC(C)C(=O)NC3(C#N)CCCCC3)ccc12 (stereo unspecified) | 0 | 0 | 0 | 0 | 0 | 0
CC1(C)CC(=O)C=C(N2CCN(C3=CC(=O)CC(C)(C)C3)CC2)C1 | - | 0 | - | 0 | - | -
O=C(CSc1c2c(nc3cc(Cl)ccc13)CCCC2)N1CCN(c2ccccc2)CC1 | 0 | 0 | 7.31µM | 0 | - | 5.8µM
O=C(COc1ccccc1C(=O)O)Nc1ccc(SC(F)F)cc1 | 0 | 0 | 16µM | 0 | 0 | 16µM
CCN1CCN(CCCNC(=O)C2CCCN(c3nc4c(C)cc(C)cc4s3)C2)CC1 (stereo unspecified) | 0 | - | 23.1µM | 0 | 0 | 20.6µM
Cn1c(N2CCN(S(=O)(=O)c3ccc(Cl)cc3)CC2)nc2ccccc21 | 0 | 0 | ? | 0 | 0 | ?
CC(=O)Nc1ccc(NC(=O)c2cc(-c3cc(C)cc(C)c3O)n[nH]2)cc1 | 0 | - | 11.6µM | 0 | 0 | 16.4µM
CNC[C@H](O)[C@H](O)[C@H](O)[C@H](O)CO | 0 | 0[21 µM] | - | 0 | - | -
NC(=O)c1c(N)[nH]c(C(=O)c2ccccc2)c1-c1ccccc1Br | - | - | ? | - | 0 | 18µM
COc1cc(Cl)c(CN2CCCC(CO)(Cc3cccc(Cl)c3)C2)cc1OC (stereo unspecified) | 0 | - | 18µM | 0 | 0 | ?
Oc1ccc(N2CCN(Cc3cc4c(cc3Br)OCCO4)CC2)cc1 | 0 | - | ? | 0 | 0 | 23µM
CCc1nc2cc(C(=O)N(C)C3CCOC3)cc(NC(=O)c3ccccc3OC)c2n1C (stereo unspecified) | - | - | 0[9.04 µM] | - | - | 0
Cc1nccn1CCC(=O)NC1CC(C)(C)Cc2c1cnn2-c1ccccc1 (stereo unspecified) | - | - | 0 | - | 0 | 0
Cc1ccc(CN(CC(O)COc2cccc3[nH]cc(C)c23)C(C)(C)C)cc1 (stereo unspecified) | 0 | - | 21µM | 0 | 0 | ?
Cc1cc(S(=O)(=O)ON2C(=O)c3ccccc3C2=O)ccc1F | 32µM | 0 | 3.3µM | 0 | 6.7µM | 2.1µM
O=C(N/N=C\c1ccc(O)c([N+](=O)[O-])c1)c1ccccc1-n1cccc1 | 0 | 0 | 0 | 0 | 0 | ?
O=C(CSc1ncccn1)NCC1Cc2cccc(-c3ncccn3)c2O1 (stereo unspecified) | - | - | 0[9.04 µM] | - | - | 0
CC(C)c1ccc(NC(=O)CCS(=O)(=O)c2cccc3nonc23)cc1 | 0 | 0 | 16µM! | 0 | 0 | 23µM
CCc1sc(N(C(=O)Cc2ccccc2)c2ccccc2F)nc1-c1ccc(C)cc1 | 0 | 0 | ? | 0 | 0 | 16µM
COc1ccc(-c2csc(NC(=O)CSc3nc(SC)ns3)n2)cc1 | 0 | 0 | ? | 0 | 0 | 23µM
O=C(CSc1ccc(Cl)cc1)NNC(=O)c1ccco1 | 0 | 0 | 0 | 0 | 0 | 0
CCN1CCCC1CNC(=O)c1ccc2c(c1)N(Cc1ccccc1F)C(=O)c1ccccc1S2(=O)=O (stereo unspecified) | 0 | 0 | 0 | 0 | 0 | 0
